Values joined by “and” are separate entries in the source; they are usually repeats but may differ in a detail not shown here. Equal values may be shown once. In all, about 5,500 compounds went through this assay and about 2,000 (36%) were called active. Roughly 18% stayed inconclusive and do not appear here. Cut-off read from the data, not from the text of the source: active = normalized growth mostly below about 0.91 (no sharp cut-off); inconclusive = no clear call, values can overlap the other calls; inactive = mostly above about 0.92. This is one part of the list.
Assay: chemical genetic growth profiling, strain panel (AID 1159580);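 note: tested at 20 µM; growth read once vehicle control cultures reached saturation at 30 °C; 1 = growth at the plate median or of vehicle wells; lower values mean less growth of the strain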
Details: S. cerevisiae deletion strains, growth OD

SMILES: CC(C)c1nc(N(C)S(C)(=O)=O)nc(-c2ccc(F)cc2)c1/C=C/[C@@H](O)C[C@@H](O)CC(=O)O
- normalized growth (locus YAL013W, strain DEP1, stronger effect = lower value): 0.988 (inactive)
- normalized growth (locus YAL021C, strain ccr4, stronger effect = lower value): 0.839 (active)
- normalized growth (locus YAL026C, strain drs2, stronger effect = lower value): 0.98 (inactive)
- normalized growth (locus YAL030W, strain snc1, stronger effect = lower value): 0.998 (inactive)
- normalized growth (locus YBL061C, strain skt5, stronger effect = lower value): 1.02 (inactive)
- normalized growth (locus YBR009C, strain hhf1, stronger effect = lower value): 0.998 (inactive)
- normalized growth (locus YBR021W, strain FUR4, stronger effect = lower value): 0.96 (inactive)
- normalized growth (locus YBR023C, strain chs3, stronger effect = lower value): 1.02 (inactive)
- normalized growth (locus YBR171W, strain sec66, stronger effect = lower value): 1.01 (inactive)
- normalized growth (locus YBR229C, strain ROT2, stronger effect = lower value): 1.01 (inactive)
- normalized growth (locus YBR231C, strain swc5, stronger effect = lower value): 0.922 (inactive)
- normalized growth (locus YBR279W, strain paf1, stronger effect = lower value): 0.99 (inactive)
- normalized growth (locus YCL011C, strain gbp2, stronger effect = lower value): 1.01 (inactive)
- normalized growth (locus YCL016C, strain dcc1, stronger effect = lower value): 0.998 (inactive)
- normalized growth (locus YCL029C, strain bik1, stronger effect = lower value): 1.01 (inactive)
- normalized growth (locus YCL069W, strain vba3, stronger effect = lower value): 1.02 (inactive)
- normalized growth (locus YCR088W, strain abp1, stronger effect = lower value): 1.03 (inactive)
- normalized growth (locus YDL005C, strain med2, stronger effect = lower value): 1.02 (inactive)
- normalized growth (locus YDL035C, strain GPR1, stronger effect = lower value): 1 (inactive)
- normalized growth (locus YDL040C, strain nat1, stronger effect = lower value): 1.01 (inactive)
- normalized growth (locus YDL074C, strain BRE1, stronger effect = lower value): 0.995 (inactive)
- normalized growth (locus YDL101C, strain DUN1, stronger effect = lower value): 0.996 (inactive)
- normalized growth (locus YDL134C, strain PPH21, stronger effect = lower value): 0.995 (inactive)
- normalized growth (locus YDL185W, strain tfp1, stronger effect = lower value): 0.928 (inactive)
- normalized growth (locus YDL192W, strain arf1, stronger effect = lower value): 1 (inactive)
- normalized growth (locus YDR001C, strain nth1, stronger effect = lower value): 1.03 (inactive)
- normalized growth (locus YDR069C, strain doa4, stronger effect = lower value): 0.971 (inactive)
- normalized growth (locus YDR101C, strain arx1, stronger effect = lower value): 0.999 (inactive)
- normalized growth (locus YDR137W, strain rgp1, stronger effect = lower value): 1.34 [resistant] (active)
- normalized growth (locus YDR150W, strain NUM1, stronger effect = lower value): 1.01 (inactive)
- normalized growth (locus YDR159W, strain sac3, stronger effect = lower value): 0.998 (inactive)
- normalized growth (locus YDR162C, strain NBP2, stronger effect = lower value): 0.961 (inactive)
- normalized growth (locus YDR195W, strain ref2): 1.09 (inactive)
- normalized growth (locus YDR297W, strain sur2, stronger effect = lower value): 0.977 (inactive)
- normalized growth (locus YDR318W, strain mcm21, stronger effect = lower value): 1.01 (inactive)
- normalized growth (locus YDR334W, strain swr1, stronger effect = lower value): 0.982 (inactive)
- normalized growth (locus YDR335W, strain msn5, stronger effect = lower value): 1.02 (inactive)
- normalized growth (locus YDR388W, stronger effect = lower value): 1.01 (inactive)
- normalized growth (locus YDR392W, strain spt3, stronger effect = lower value): 1.02 (inactive)
- normalized growth (locus YDR502C, strain sam2, stronger effect = lower value): 1 (inactive)
- normalized growth (locus YEL003W, strain gim4, stronger effect = lower value): 1.02 (inactive)
- normalized growth (locus YEL037C, strain rad23, stronger effect = lower value): 1.01 (inactive)
- normalized growth (locus YEL061C, strain CIN8 (second series), stronger effect = lower value): 1.02 (inactive)
- normalized growth (locus YEL061C, strain CIN8, stronger effect = lower value): 0.998 (inactive)
- normalized growth (locus YER015W, strain faa2, stronger effect = lower value): 0.99 (inactive)
- normalized growth (locus YER016W, strain bim1, stronger effect = lower value): 1.01 (inactive)
- normalized growth (locus YER110C, stronger effect = lower value): 0.999 (inactive)
- normalized growth (locus YER111C, strain swi4, stronger effect = lower value): 1.02 (inactive)
- normalized growth (locus YER155C, strain BEM2 (second series), stronger effect = lower value): 1.02 (inactive)
- normalized growth (locus YER155C, strain BEM2, stronger effect = lower value): 0.99 (inactive)
- normalized growth (locus YER167W, strain BCK2, stronger effect = lower value): 1 (inactive)
- normalized growth (locus YFR010W, strain ubp6, stronger effect = lower value): 0.995 (inactive)
- normalized growth (locus YGL078C, strain dbp3, stronger effect = lower value): 0.997 (inactive)
- normalized growth (locus YGL086W, strain mad1, stronger effect = lower value): 1.01 (inactive)
- normalized growth (locus YGL167C, strain pmr1, stronger effect = lower value): 1.01 (inactive)
- normalized growth (locus YGL173C, strain kem1, stronger effect = lower value): 1 (inactive)
- normalized growth (locus YGL227W, strain vid30, stronger effect = lower value): 1.02 (inactive)
- normalized growth (locus YGL240W, strain doc1, stronger effect = lower value): 1.03 (inactive)
- normalized growth (locus YGL248W, strain PDE1, stronger effect = lower value): 0.993 (inactive)
- normalized growth (locus YGL253W, strain hxk2, stronger effect = lower value): 1.01 (inactive)
- normalized growth (locus YGR078C, strain PAC10, stronger effect = lower value): 1.01 (inactive)
- normalized growth (locus YGR135W, strain pre9, stronger effect = lower value): 0.987 (inactive)
- normalized growth (locus YGR229C, strain SMI1, stronger effect = lower value): 1.01 (inactive)
- normalized growth (locus YGR252W, strain gcn5, stronger effect = lower value): 1.04 (inactive)
- normalized growth (locus YHR013C, strain ard1, stronger effect = lower value): 0.972 (inactive)
- normalized growth (locus YHR027C, strain rpn1, stronger effect = lower value): 1.01 (inactive)
- normalized growth (locus YHR030C, strain SLT2, stronger effect = lower value): 1 (inactive) and 0.0994 (active)
- normalized growth (locus YHR079C, strain IRE1 (second series), stronger effect = lower value): 1 (inactive)
- normalized growth (locus YHR079C, strain IRE1, stronger effect = lower value): 0.127 (active)
- normalized growth (locus YHR094C, strain hxt1, stronger effect = lower value): 1.01 (inactive)
- normalized growth (locus YHR129C, strain ARP1, stronger effect = lower value): 0.99 (inactive)
- normalized growth (locus YHR142W, strain chs7, stronger effect = lower value): 1.02 (inactive)
- normalized growth (locus YHR200W, strain rpn10, stronger effect = lower value): 1 (inactive)
- normalized growth (locus YIL066C, strain RNR3, stronger effect = lower value): 1.02 (inactive)
- normalized growth (locus YIL073C, strain SPO22, stronger effect = lower value): 1 (inactive)
- normalized growth (locus YIL125W, strain kgd1, stronger effect = lower value): 1.02 (inactive)
- normalized growth (locus YIR030C, strain dcg1, stronger effect = lower value): 1.01 (inactive)
- normalized growth (locus YJL092W, strain hpr5, stronger effect = lower value): 1.03 (inactive)
- normalized growth (locus YJL095W, strain BCK1 (second series), stronger effect = lower value): 0.986 (inactive)
- normalized growth (locus YJL095W, strain BCK1, stronger effect = lower value): 0.996 (inactive) and 0.12 (active)
- normalized growth (locus YJL115W, strain asf1, stronger effect = lower value): 1 (inactive)
- normalized growth (locus YJL129C, strain trk1, stronger effect = lower value): 1.08 (inactive)
- normalized growth (locus YJL134W, strain LCB3, stronger effect = lower value): 1 (inactive)
- normalized growth (locus YJL154C, strain vps35, stronger effect = lower value): 1.01 (inactive)
- normalized growth (locus YJL164C, strain tpk1, stronger effect = lower value): 1 (inactive)
- normalized growth (locus YJL166W, strain qcr8, stronger effect = lower value): 0.994 (inactive)
- normalized growth (locus YJL168C, strain set2, stronger effect = lower value): 1.01 (inactive)
- normalized growth (locus YJL187C, strain SWE1 (second series), stronger effect = lower value): 1 (inactive)
- normalized growth (locus YJL187C, strain SWE1, stronger effect = lower value): 0.998 (inactive)
- normalized growth (locus YJR043C, strain POL32, stronger effect = lower value): 0.997 (inactive)
- normalized growth (locus YJR066W, strain TOR1, stronger effect = lower value): 0.00783 (active)

From PubChem BioAssay AID1159580 (chemical genetic matrix, 2015)
